Results from PubChem BioAssay (NCATS).
Results filed as inconclusive are left out. Activity calls are given as the source filed them. The call rests on the fitted dose curve; in most records, active means well fitted curve in the direction sought with a large enough effect; inconclusive means small, poorly fitted or top-dose-only effect, or another doubt; inactive means no such curve, though single readings can be large; an effect the other way counts as inactive or inconclusive.

Assays:
[1] = target: Glutathione peroxidase 1 (Homo sapiens) (UniProt P07203); test: Primary qHTS Assay for Inhibitors of Recombinant Selenoprotein Glutathione Peroxidase 1 (GPX1) (AID 1845191); further: nearly all actives have a fitted effect of over 65% in size; on activity, negative = inhibition: on the % scale 0 is the no-effect control and ±100 the full control effect
Chain of Glutathione peroxidase 1 (Homo sapiens) (P07203 whole entry, looked up): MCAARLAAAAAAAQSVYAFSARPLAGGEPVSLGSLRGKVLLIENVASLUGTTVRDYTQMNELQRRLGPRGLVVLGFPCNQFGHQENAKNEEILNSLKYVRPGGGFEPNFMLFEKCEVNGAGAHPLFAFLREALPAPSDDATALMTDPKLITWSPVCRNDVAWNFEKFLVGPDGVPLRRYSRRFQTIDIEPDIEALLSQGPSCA
Summary of the method: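 NADPH consumption tracked by fluorescence at 340/450 nm between t=0 and t=15 min, room temperature. Final mix: 10 nM GPX1, 100 nM glutathione reductase, 1 mM GSH, 0.5 mM NADPH, 0.5 mM cumene hydroperoxide, 0.01% BSA; 30 min compound–enzyme preincubation.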

[2] = target: Phospholipid hydroperoxide glutathione peroxidase GPX4 (Homo sapiens) (UniProt P36969); test: Primary qHTS Assay for Inhibitors of Recombinant Selenoprotein Glutathione Peroxidase 4 (GPX4) (AID 1845192); further: series mostly up to about 50 µM; on the % scale 0 is the no-effect control and ±100 the full control effect; nearly all actives have a fitted effect of over 65% in size
Chain of Phospholipid hydroperoxide glutathione peroxidase GPX4 (Homo sapiens) (P36969 whole entry, looked up): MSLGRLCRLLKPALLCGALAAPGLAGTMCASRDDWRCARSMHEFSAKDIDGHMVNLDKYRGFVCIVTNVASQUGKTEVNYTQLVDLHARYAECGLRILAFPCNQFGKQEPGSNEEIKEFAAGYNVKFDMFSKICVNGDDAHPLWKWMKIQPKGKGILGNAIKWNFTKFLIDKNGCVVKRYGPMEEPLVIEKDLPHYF
Summary of the method: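 NADPH consumption followed by fluorescence at 340/450 nm, t=0 and after 15 min at room temperature. Reaction started with cumene hydroperoxide (0.5 mM final) after 30 min compound–GPX4 preincubation; final 200 nM GPX4, 100 nM GR, 1 mM GSH, 0.5 mM NADPH.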

[3] = target: Luciferin 4-monooxygenase (Photinus pyralis) (UniProt P08659); test: Primary firefly luciferase (FLuc) qHTS assay for identification of artifact compounds. (AID 1845220); further: nearly all actives have a fitted effect of over 60% in size;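 on activity change, negative = inhibition: series mostly up to about 54 µM; plate controls were DMSO vehicle for no effect and no enzyme for full effect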
Summary of the method: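 FLuc 10 nM; luciferin 10 uM; ATP 10 uM; Tris-acetate pH 7.6, Mg-acetate 10 mM; 15 min RT preincubation; 5 min reaction; luminescence.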

[4] = Primary fluorescence-based thiol-reactive (MSTI) qHTS assay for identification of artifact compounds. (AID 1845221);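 further: series mostly up to about 54 µM; thiol-reactive compounds lower the probe fluorescence signal; nearly all actives have a fitted effect of over 65% in size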
Summary of the method: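 A multi-concentration qHTS design tested compounds against 4 uM MSTI, pH 7.4 phosphate-buffered saline. Plates were protected from light for 1 h at room temperature before imaging fluorescence.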

[5] = test system: Nanoluciferase (engineered Oplophorus gracilirostris luciferase); test: Primary Nanoluciferase (NLuc) qHTS assay for identification of artifact compounds. (AID 1845222);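 further: NLuc secreted into diluted conditioned medium of S16 cells; series mostly up to about 54 µM; 0% = DMSO and -100% = no enzyme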
Summary of the method: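 NLuc from S16 cell medium (1:55) plus test compounds, 15 min, room temperature. Luminescence after Nano-Glo (1:100) addition, 5 min.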

C1CCN2CC3C[C@@H](CN4CCCC[C@@H]34)[C@H]2C1
inactive: Potency [1] | Potency [2] | Potency [3] | Potency [4] | Potency [5]

CC1CCC2(C)C(CC(O)C(O)C23CO3)C1(C)CCC1=CC(O)OC1=O (stereo not given)
inactive: Potency [1] | Potency [2] | Potency [3] | Potency [4] | Potency [5]

CCNC(=O)CCC/C=C\C[C@@H]1[C@@H](/C=C/C(O)CCc2ccccc2)[C@@H](O)C[C@@H]1O (stereo not given in full)
inactive: Potency [1] | Potency [2] | Potency [3] | Potency [4] | Potency [5]

O=S(=O)(NC1CCNCC1)c1cc(S(=O)(=O)c2ccccc2)ccc1C(F)(F)F
inactive: Potency [1] | Potency [2] | Potency [3] | Potency [4] | Potency [5]

C/C(=C\CCC(C(=O)O)C1CCC2(C)C3=C(CCC12C)C1(C)CCC(=O)C(C)(C)C1CC3)C(=O)O (stereo not given)
inactive: Potency [1] | Potency [2] | Potency [3] | Potency [4] | Potency [5]

C[C@@H]1O[C@@H](O[C@@H]2[C@@H](O)[C@H](O[C@@H]3[C@@H](O)[C@@H](O)[C@H](O[C@H]4[C@H](OC(=O)[C@]56CCC(C)(C)C[C@H]5C5=CCC7[C@@]8(C)C[C@H](O)[C@H](O[C@@H]9O[C@@H](C)[C@H](O)[C@@H](O)[C@H]9O)[C@@](C)(CO)C8CC[C@@]7(C)[C@]5(C)C[C@H]6O)O[C@H](C)[C@H](O)[C@@H]4O)O[C@H]3C)OC[C@H]2O)[C@H](O)[C@H](O)[C@H]1O (stereo not given in full)
inactive: outcome [1] inactive [at 9.52 µM] | activity change, negative = inhibition [2] 0.486% [at 9.73 µM] | outcome [3] inactive [at 11.6 µM] | activity change, negative = thiol reactive [4] 292% [at 11.5 µM] | activity, negative = inhibition [5] 4.95% [at 11.6 µM]
